Source: PubChem (Buhrlage Lab, Dana-Farber Cancer Institute and Novartis Institutes for BioMedical Research (Cambridge, Mass))
USP30 block = inhibitors of human USP30 deubiquitinase. purified USP30, Ub-rhodamine cleavage fluorescence. inhibition, % at 25 µM. actives 5.3% (n = 47,000). AID 1645860
USP28 inh = human USP28 deubiquitinase inhibition; actives 3% (n = 47,000); inhibition, % at 25 µM; AID 1645857; Q96RU2; purified USP28, Ub-rhodamine cleavage fluorescence, 30 min
Target sequence (Q96RU2 whole entry, looked up): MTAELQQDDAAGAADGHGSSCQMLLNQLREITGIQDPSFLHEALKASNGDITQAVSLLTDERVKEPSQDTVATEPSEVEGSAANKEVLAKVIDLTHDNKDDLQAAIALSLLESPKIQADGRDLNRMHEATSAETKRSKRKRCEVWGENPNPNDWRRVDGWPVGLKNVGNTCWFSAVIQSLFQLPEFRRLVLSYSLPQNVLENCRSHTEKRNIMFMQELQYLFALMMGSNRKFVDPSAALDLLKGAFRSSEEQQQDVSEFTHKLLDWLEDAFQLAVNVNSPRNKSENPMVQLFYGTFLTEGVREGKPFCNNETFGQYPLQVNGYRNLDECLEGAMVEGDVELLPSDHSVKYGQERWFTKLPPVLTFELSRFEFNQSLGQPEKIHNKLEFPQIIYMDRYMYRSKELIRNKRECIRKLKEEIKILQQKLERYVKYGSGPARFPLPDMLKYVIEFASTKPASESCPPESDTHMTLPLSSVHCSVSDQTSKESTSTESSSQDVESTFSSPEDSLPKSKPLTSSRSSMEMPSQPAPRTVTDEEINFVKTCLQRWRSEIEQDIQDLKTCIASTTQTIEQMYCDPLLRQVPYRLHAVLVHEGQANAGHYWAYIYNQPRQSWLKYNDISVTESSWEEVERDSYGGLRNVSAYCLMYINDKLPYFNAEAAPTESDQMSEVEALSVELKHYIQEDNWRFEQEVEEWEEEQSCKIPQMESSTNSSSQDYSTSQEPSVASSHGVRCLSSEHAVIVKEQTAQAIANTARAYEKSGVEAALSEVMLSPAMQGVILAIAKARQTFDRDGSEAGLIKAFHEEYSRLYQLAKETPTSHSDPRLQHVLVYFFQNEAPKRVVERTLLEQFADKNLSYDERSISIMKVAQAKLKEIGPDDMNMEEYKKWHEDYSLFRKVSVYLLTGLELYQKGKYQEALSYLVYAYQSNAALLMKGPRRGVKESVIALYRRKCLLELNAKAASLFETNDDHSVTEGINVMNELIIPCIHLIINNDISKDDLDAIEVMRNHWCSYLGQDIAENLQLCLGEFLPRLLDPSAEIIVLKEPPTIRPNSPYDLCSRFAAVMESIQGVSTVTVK
Large screens that a line does not name were inactive. Compounds with a hit are over-represented: about 7% of the library has one in this group of screens. No stated cut-off is given here; in the data, active means inhibition above about 30%; inactive means the rest.

Cc1ccc2nc(NC(=O)CSc3nnc(-c4ccc5c(c4)OCO5)o3)sc2c1	none
O=C(c1ccc(S(=O)(=O)N2CCOCC2)cc1)N1CCN(C23CC4CC(CC(C4)C2)C3)CC1	none
COc1ccc2c(c1)c(N1CCCC1=O)c(C(=O)NCc1cccc(OC)c1OC)n2C	USP28 inh 57.4
O=C1NCCCn2cc(S(=O)(=O)NC3CCCCCC3)cc21	none
O=c1c2cc([N+](=O)[O-])ccc2nc(CN2CCN(c3ccccn3)CC2)n1-c1ccccc1F	USP30 block 61
Cc1cc2cccc(C)c2nc1SCC(=O)NCc1ccccc1	USP30 block 46.6
CC(C)N1CC[C@@H]2[C@H]1C(=O)NC[C@H](CCC(=O)N1CCCC1)N2C	USP28 inh 34
CCn1c(SCc2nc(-c3ccccc3)no2)nnc1-c1ccc2c(c1)OCCO2	none
NC(=O)C1Cc2ccccc2CN1CCCOc1ccc(F)cc1 (stereo not given)	none
CCn1cc(C(=O)NCc2cnc(C3(C)CCCCO3)nc2)cn1 (stereo not given)	none
Cc1cc(N2CCOCC2)nc2ccc(NC(=O)CCC(=O)N3CCN(c4ccc([N+](=O)[O-])cc4)CC3)cc12	none
CCCC(NC(=O)Cn1nc(C)c(S(=O)(=O)N(C)C)c1C)c1ccccc1 (stereo not given)	none
CNC(=O)C1CN(C(=O)Cc2cccc(F)c2)CC12CCCC2 (stereo not given)	none
O=C(COc1ccccc1)N1CCC2(CC1)NC(=O)N(Cc1ccc(Cl)cc1)C2=O	none
COc1ccccc1Cn1c(=O)[nH]c2c(-c3ccccn3)nsc2c1=O	none
COc1ccc(S(=O)(=O)N2CCC(c3ncc(C)[nH]3)C2)cc1 (stereo not given)	USP30 block 31
COc1ccc(-c2cn3c4c(=O)n(C)c(=O)n(C)c4nc3n2CCc2ccccc2)cc1OC	none
Cc1cc(NC(=O)CN2CCCN(S(=O)(=O)c3ccc(F)cc3)CC2)ccc1Br	USP30 block 38
COc1ccc(Cn2ccc(-c3ccccc3)c(C#N)c2=O)cc1	none
O=C(Cc1ccccc1)Nc1ncc2c(n1)CC(c1cccs1)CC2=O (stereo not given)	none
Cc1ccc(CNC(=O)c2cn(-c3ccccc3)nc2-c2ccccc2)o1	none
Cc1ccc(NC(=O)c2cnc(N3CCOCC3)nc2)cc1C	none
c1ccc2c(c1)CN[C@@H]1CN(Cc3nccs3)C[C@@H]21	none
COc1ccc(C(=O)Nc2ccc(S(=O)(=O)N3CCCCC3)cc2)cc1	USP28 inh 66
O=C(O)C1CC12CCN(C(=O)C1(c3ccc(Cl)cc3)CCOCC1)CC2 (stereo not given)	none
O=C(c1ccc(F)cc1)N1CCCC1c1ccnc(Nc2cnccn2)n1 (stereo not given)	none
Cc1c(Cl)cccc1NC(=O)c1ccc(CN2CCc3ccccc3C2)cc1	none
COc1ccc(Cn2c(=O)[nH]c3cc(C(=O)NC4CCC(C)CC4)ccc3c2=O)cc1 (stereo not given)	none
CCOC(=O)N1CCN(S(=O)(=O)c2ccc(C(=O)Nc3ccc(OCC)cc3)cc2)CC1	none
COc1cc(OC)c2c(=O)cc(-c3ccccc3)oc2c1	none
COc1cccc(C(=O)N2CCN(c3ncnc4c3nnn4Cc3ccccc3)CC2)c1	USP30 block 35, USP28 inh 33
CNc1nc(C2CCCN(C(C)=O)C2)nc2c1CCN(S(=O)(=O)c1ccccc1)C2 (stereo not given)	none
O=C(CN(C(=O)CCC(=O)Nc1ccccn1)c1cccc(F)c1)NCc1ccc(F)cc1	USP30 block 33
Cc1nn(-c2ccccc2)c2c1C(c1ccco1)c1c(ncn3nc(CO/N=C/c4ccccc4Cl)nc13)O2 (stereo not given)	none
CCOCCCNC(=O)c1cc2c(=O)n3cccc(C)c3nc2n1Cc1ccccc1	USP30 block 44
Cc1cc(C(F)(F)F)c2c(N)c(C(=O)Nc3cccc(C(F)(F)F)c3)sc2n1	none
O=C(Nc1ccc(-c2cn3ccsc3n2)cc1)c1ccccc1Br	USP30 block 36.9
O=S(=O)(c1cccnc1)N1CCC2(C1)Nc1cccnc1NC2=NC1CCCC1 (stereo not given)	none
Nc1c(-c2ccccc2)nc2ccccn12	none
CC1=C(Cn2c3cccc(=O)c-3nc3ccccc32)CCC(C)(C)C1	USP28 inh 73.6
COC1=C(N)C(=O)c2nc(-c3nc(C(=O)O)c(C)c(-c4ccc(O)c(OC)c4O)c3N)ccc2C1=O	USP28 inh 31
COc1ccc(C(=O)O)cc1S(=O)(=O)N(C)CCc1cccnc1	none
COc1ccc(C)cc1NC(=O)CC(c1ccc(C)cc1)n1cccc1 (stereo not given)	none
CC(C)c1ccc(N2CCN(Cc3ccc(F)cc3)C2=O)cc1	USP28 inh 31
Cc1cccc(C(=O)Nc2ccc(N3CCCCC3)c(NC(=O)Nc3ccccc3Cl)c2)c1	none
Cc1ccc(S(=O)(=O)c2nnn3c2nc(N2CCN(c4cc(C)ccc4C)CC2)c2ccccc23)cc1	USP30 block 30
CC1Cc2cc(S(=O)(=O)N3CCCCCC3)ccc2N1C(=O)C1CC1 (stereo not given)	none
Cc1cc(NS(=O)(=O)c2ccc(NC(=O)COc3ccc(Cl)cc3)cc2)no1	none
Cn1c(N)c(C(=O)Cn2nnc(-c3ccccc3Cl)n2)c(=O)n(C)c1=O	none
Cc1nc2sc(C(=O)Nc3ccccc3Br)c(N)c2c(C)c1C	USP30 block 50.6, USP28 inh 32.6
CN(C)C=Nc1c(C#N)cnn1-c1ccc([N+](=O)[O-])cc1	USP30 block 74
CN1CC(c2nc3ccccc3n2CCCc2ccccc2)CC1=O (stereo not given)	none
COc1ccc(NC2=NS(=O)(=O)C(c3ccc(F)cc3)=C2C)cc1	none
COc1ccc(CC(=O)NC2CC3(CCOCC3)Oc3ccccc32)cc1OC (stereo not given)	none
CC1CCN(S(=O)(=O)c2cccn(CC(=O)N3CCCc4ccccc43)c2=O)CC1	none
CCC(C)NC(=O)c1cc2c(=O)n3cccc(C)c3nc2n1Cc1ccccc1 (stereo not given)	none
COc1ccc(-c2noc(CCn3c(=O)[nH]c4ccccc4c3=O)n2)c(OC)c1	none
Cn1ccc2c(cc(C(=O)NCc3ccccc3F)n2C)c1=O	none
COc1ccc2c(CNCc3cccnc3)c(C(=O)O)n(Cc3ccc(F)cc3Cl)c2c1	none
O=C(c1cnc2n1CC(c1cccc(C(F)(F)F)c1)CC2)N1CCNCC1 (stereo not given)	USP30 block 30.2
CCCCCCCCCCCC1=C(O)C(=O)C=C(O)C1=O	USP30 block 97, USP28 inh 98
O=C(COC(=O)CCCc1c[nH]c2ccccc12)Nc1ccc2c(c1)OCO2	USP28 inh 40
Cc1ccc2c(c1)N(C(=O)Cn1ccc3ccn(C)c3c1=O)CCO2	none
Cc1cccc(NC(=O)CN2CCCN(S(=O)(=O)c3ccc(Br)cc3)CC2)c1	none
Cc1ccc(Cn2c(/C=C/c3ccc(F)cc3)nc3ccccc32)cc1	USP28 inh 35
Cc1ccc(S(=O)(=O)Nc2ccccc2C(=O)Nc2nc3ccc(Br)cc3s2)cc1	USP30 block 75, USP28 inh 77
COCCN1C(=O)CO[C@H]2CN(c3nccc(C(F)(F)F)n3)C[C@H]21	none
COc1cc2[nH]c3c(=O)n(CCN4CCCC4)cnc3c2cc1OC	none
Cc1ccc(-n2nc(C)c3c(C)cc(C(=O)NCc4cccs4)nc32)cc1	USP30 block 46.3
Cc1cc(-c2nccn2C)nc(C2CCN(C(=O)c3ccncc3)CC2)n1	none
O=C(N1CCCC1)N1CCC2(CCN(c3ncccn3)CC2)C1	none
